Shown are actives, neighbours in structure and some others; about 1.2% of the full set was active somewhere.
Avidin fluor: avidin bead compound fluorescence profile. Avidin beads, compound fluorescence 488/530 nm, flow cytometry; active compounds read high. hit rate 0.38% among 220,000. AID 1775. fluorescence (KMESF) at 10 µM; in the data active means fluorescence above about 47
RGS16-Gao HTS: modulates binding between human RGS16 and Galphao; O15492+P09471; bead-based flow cytometry RGS16-Galphao binding, fluorescence; actives lie on both sides; binding response (% of control), % at 10 µM; hit rate 0.38% among 220,000; AID 1441; call rule not given here;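 further: Galphao activated by GDP with aluminum fluoride before binding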
Target sequence (O15492 whole entry, looked up): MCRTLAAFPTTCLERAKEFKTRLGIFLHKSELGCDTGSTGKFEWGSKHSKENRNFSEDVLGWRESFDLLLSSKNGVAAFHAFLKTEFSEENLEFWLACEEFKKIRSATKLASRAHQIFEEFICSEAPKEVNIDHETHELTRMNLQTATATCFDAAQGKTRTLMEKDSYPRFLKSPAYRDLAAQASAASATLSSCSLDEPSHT
Target sequence (P09471 whole entry, looked up): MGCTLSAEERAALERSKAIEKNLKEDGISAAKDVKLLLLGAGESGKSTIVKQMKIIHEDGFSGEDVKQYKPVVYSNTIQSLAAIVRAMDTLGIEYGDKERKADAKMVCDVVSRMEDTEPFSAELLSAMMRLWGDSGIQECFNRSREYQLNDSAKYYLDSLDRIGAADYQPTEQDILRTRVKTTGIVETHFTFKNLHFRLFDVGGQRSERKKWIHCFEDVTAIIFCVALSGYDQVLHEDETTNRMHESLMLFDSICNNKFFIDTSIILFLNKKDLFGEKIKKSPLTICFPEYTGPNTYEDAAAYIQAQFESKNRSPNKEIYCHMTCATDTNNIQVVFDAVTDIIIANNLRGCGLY
RGS8-Gao: human RGS8-Galphao interaction regulation. P09471. multiplexed bead flow cytometry, RGS8-Galphao binding; actives lie on both sides. response (percent of control binding), % at 10 µM. hit rate 0.34% among 220,000. AID 1423; in the data active means response below about 60% or above about 140%; inactive means in between;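 further: Galphao activated as the GDP aluminium fluoride complex binding bead-coupled RGS8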
Target sequence (P09471 whole entry, looked up): as above
GSH fluor: GSH bead compound fluorescence profile; hit rate 0.25% among 190,000; AID 1776; fluorescence (KMESF) at 10 µM; GSH beads flow cytometry, compound fluorescence 488/530 nm; active compounds read high; in the data active means fluorescence above about 89;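 further: glutathione beads carrying GST-tagged Bcl family fusion proteins plus one bare bead set; values are compound well signal with DMSO vehicle wells as background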
RGS4-Gao reg: human RGS4-Galphao interaction regulation; P09471; Multiplexed bead flow cytometry, RGS4-Galphao binding; actives lie on both sides; binding response (% of control), % at 10 µM; hit rate 0.33% among 220,000; AID 1415; in the data active means binding response below about 49% or above about 150%; inactive means in between;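 further: fluorescent Galphao activated with aluminum fluoride binding bead-coupled RGS4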
RGS7-Gao reg: human RGS7-Galphao interaction regulation; P09471; Multiplexed bead flow cytometry, RGS7-Galphao binding; actives lie on both sides; binding response (% of control), % at 10 µM; hit rate 0.35% among 220,000; in the data active means binding response below about 49% or above about 150%; inconclusive means no clear call, values can overlap the other calls; inactive means in between;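 further: fluorescent Galphao held in activated GDP-AlF4 state binding bead-coupled RGS7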
Active calls of the source: *; ? = inconclusive; . = no result shown; ! = not confirmed by another sample; [ ] = remark or other dose.

SMILES | Avidin fluor | RGS16-Gao HTS | RGS8-Gao | GSH fluor | RGS4-Gao reg | RGS7-Gao reg
Clc1ccc(/C=N/Nc2nn[nH]n2)cc1 | 7 | 95 | 101 | 144* | 99 | 99
O=C(N/C(=C\c1cccc([N+](=O)[O-])c1)C(=O)N1CCOCC1)c1ccc([N+](=O)[O-])cc1 | 9 | 105 | 100 | 13 | 102 | 104
COc1cccc2cc(C(C)=O)oc12 | 8 | 112 | 97 | 20 | 100 | 96
Cc1cccc(C)c1N1CCc2cn[nH]c21 | 48* | 100 | 96 | 12 | 102 | 102
C=CCn1c2ccccc2c2nnc(SCC(=O)NC(C(=O)OC)C(C)C)nc21 (configuration not stated) | 119* | 121 | 96 | 23 | 123 | 139
CCOC(=O)/C(C#N)=C\c1cc(OC)c(OC)cc1[N+](=O)[O-] | 13 | 104 | 102 | 12 | 100 | 105
O=C(NCCN=C1NS(=O)(=O)c2ccccc21)c1ccc2nccnc2c1 | 3 | 100 | 100 | 18 | 99 | 99
CC(C)c1ccc(N)c(S(=O)(=O)O)c1 | 9 | 97 | 100 | . | 100 | ?
O=S(=O)(Nc1ccc(Cc2ccncc2)cc1)c1ccc(Br)cc1 | -2 | 1.0* | 12* | 20 | 22* | 15*
CN(Cc1ccccc1)S(=O)(=O)c1ccc(NS(=O)(=O)Cc2ccccc2)cc1 | 50* | 104 | 101 | 11 | 100 | 107
CCOCCNC(=O)c1ccccc1C(=O)NCCOCC | 16 | 123 | 102 | 9 | 110 | 99
CN(CC(=O)Nc1cccc2ccccc12)C(=O)c1cccc(S(=O)(=O)N(C)C)c1 | 6 | 87 | 94 | . | 91 | ?
CC(C)=CCCC1(C)C=Cc2c(c(C)cc3c2[nH]c2cc(O)ccc23)O1 (configuration not stated) | 7 | 103 | 104 | . | 106 | ?
COC(=O)Cc1ccc(NC(=S)NNC(=O)c2ccccc2Br)cc1 | 3 | 114 | 104 | 8 | 104 | 103
CCc1c(C(=O)NNC(=S)NCCc2ccccc2)csc1C | 3 | 94 | 96 | 148* | 92 | 97
Cc1c2cc(O)c(=O)cc-2oc2cc(O)c(O)cc12 | 6 | 90 | 31*! | . | 25*! | -4.9*!
O=C(CSc1nc2ncc(Cl)cc2[nH]1)N(Cc1ccccc1)C1CCS(=O)(=O)C1 (configuration not stated) | 9 | 100 | 102 | 26 | 101 | ?
N#C/C(=C\c1ccc(N2CCCCC2)o1)C(=O)Nc1cccc(Br)c1 | 60* | 136 | 103 | 60 | 136 | 141
O=C(CN1CCc2ccccc21)NN1CC(=O)N(c2ccc(Cl)cc2)CC1=O | 8 | 102 | 102 | . | 100 | ?
COC(=O)c1cc2c(ccn2-c2ccc(F)cc2)n1C(C)C | 52* | 102 | 104 | 10 | 109 | 111
COCCOC(=O)c1c(NC(=O)CN2c3ccccc3CC2C)sc(C(N)=O)c1C (configuration not stated) | 11 | 103 | 102 | 13 | 101 | ?
COc1ccc(C(=O)OCCN2CCOCC2)cc1 | 5 | 105 | 106 | 96* | 112 | 114
Fc1ccc(NC(=S)N2CCN(c3ncccn3)CC2)cc1 | 11 | 101 | 102 | 18 | 102 | ?
O=C(CCC1CCCN(C(=O)CCCc2ccccc2)C1)N1CCN(c2ccccn2)CC1 (configuration not stated) | 6 | 109 | 103 | . | 106 | ?
CCn1c2ccccc2c2cc(NC(=O)N3CCOCC3)ccc21 | 47* | 114 | 104 | 13 | 105 | 104
SMILES | Avidin fluor | RGS16-Gao HTS | RGS8-Gao | GSH fluor | RGS4-Gao reg | RGS7-Gao reg
CCCCn1c(SCC(=O)N2CC(C)CC(C)C2)nc2cc(S(N)(=O)=O)ccc21 (configuration not stated) | 6 | 94 | 93 | 262* | 92 | 91
CC(C)(C)c1cc(C(=O)Nc2ccccc2)ccn1 | 4 | 93 | 98 | 103* | 88 | 95
Fc1ccc2c(Cl)c(-c3nnc(-c4cccs4)o3)sc2c1 | 7 | 101 | 100 | 255* | 99 | 101
N#C/C(=C\c1c(F)cccc1Cl)S(=O)(=O)c1ccccn1 | 7 | 105 | 100 | . | 103 | ?
Cc1ccc(C(=O)OCC(=O)N2CCc3ccccc32)cc1 | 50* | 120 | 105 | 10 | 120 | 115
Cc1cccn2c(CNC3CCCc4ccccc43)c(C(=O)N3CCCCC3)nc12 (configuration not stated) | 9 | 91 | 98 | 35 | 98 | 99
CC(/C=N/N1C(=O)CSC1=S)=C\c1ccccc1 | 10 | 101 | 98 | 13 | 103 | 102
Cc1c(NC(=O)CSc2n[nH]c(=O)n2-c2ccccc2)c(=O)n(-c2ccccc2)n1C | 9 | 108 | 104 | 17 | 106 | 109
CC(=O)Nc1ccc(S(=O)(=O)N2CCN(c3ccccn3)CC2)cc1 | 65* | 99 | 96 | 25 | 98 | 111
COC1=C(OC)c2ccccc2C(C(=O)O)N/C1=C(/C)Nc1ccncc1 (configuration not stated) | 9 | 102 | 101 | 267* | 101 | 102
Cc1cccc(-c2c3c(=O)n(C)c(=O)n(C)c3cn2CC2CCCO2)c1 (configuration not stated) | 6 | 87 | 93 | 261* | 84 | 99
CCC(C(=O)Nc1ccsc1C(=O)OC)c1ccccc1 (configuration not stated) | 17 | 105 | 98 | 14 | 105 | 112
COc1ccccc1NC(=O)NCCCl | 92* | 108 | 100 | 12 | 104 | 137
COc1ccc(CCNC(=O)c2cc(-c3cc(C)c(C)cc3O)n[nH]2)cc1OC | 90* | 105 | 97 | 22 | 109 | 132
CC(C)N(CC#CCC(O)(c1ccccc1)c1ccccc1)C(C)C | 2 | 98 | 102 | 7 | 101 | 98
COc1ccc(-c2cc3ccccc3oc2=O)cc1NC(=O)c1ccc(Br)o1 | 47* | 149 | 106 | 30 | 148 | 123
CCOC(=O)C1CCCN(C2CC(=O)N(c3ccccc3)C2=O)C1 (configuration not stated) | 10 | 96 | 95 | 12 | 94 | 86
CC(c1ccccc1)C(Cc1nc2ccccc2[nH]1)c1nc2ccccc2[nH]1 (configuration not stated) | 9 | 101 | 103 | 12 | 101 | ?
Cc1nc(N2CCN(c3ccccc3)CC2)[nH]c(=O)c1Cc1cccc2ccccc12 | 197* | 94 | 96 | 23 | 114 | 148
COc1ccc(NC(=O)COC(=O)[C@@H](NC(=O)c2c(F)cccc2F)C(C)C)cc1 | 12 | 142 | 142*[activator] | 13 | 150*[activator] | 164*[activator]
CNC(=O)NC(=O)COC(=O)c1ccccc1OCc1ccccc1 | 11 | 102 | 102 | 13 | 102 | ?
Cc1noc(/C=C/c2ccc(-c3ccccc3Cl)o2)c1[N+](=O)[O-] | 57* | 111 | 99 | 30 | 111 | 115

From PubChem BioAssay
